Laboratory results taken from the supplement of paper PMC11417369.
± gives the standard deviation of the averaged measurements. The full ranking holds about 25,000 sequences; the median of “ln(normalized median fluorescence intensity)” is about 8.6, and the highest 2% start at about 10. This excerpt belongs to a sample that is enriched for the highest values.

Each sequence was assayed on PfAP2-EXP AP2 domain (GST-tagged) (assay: gcPBM binding intensity (ln(normalized median fluorescence intensity)); higher = stronger DNA binding).
How it was run: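 GST-tagged P. falciparum DNA-binding domains produced in E. coli were incubated for 1 h on an Agilent 4 × 180k array of primer-extended double-stranded 36-bp intergenic genomic probes with negative controls. Binding intensity is the highest Masliner-normalised natural-log median intensity across replicate spots of either probe orientation, with bound protein detected by Alexa488 anti-GST antibody at 488 nm.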

Sequence	gcPBM binding intensity (ln)
TTTTCCTTATATTATGCATGCAGGGTTTGACATTAT [TGCATGCA_site826]	10.3 ± 0.34
TATATATATATATATACACACATACAGATATATATT [CACACA_site4629]	10.2 ± 0.36
CACAAAAAGAAACACACACACATATATATATATATA [CACACA_site999]	10.2 ± 0.22
AATATATGGTTCCTTGATATTAAATTCAATTTAATG [CACACA_negctrl_site71]	8.41 ± 0.52
TTAATATAGATATAACCACACACATACATCTAATTC [CACACA_site8519]	8.65 ± 0.46
TTATTTTATCACACATGTACATATGTTAATTTTTTT [XGTACX_site5598]	8.84 ± 0.33
ATATATATATATGTGTGTACTTAAAAATATAATGCA [XGTACX_site7753]	10.2 ± 0.14
ATATATATATATGTATGTACACATATTTTTTAACTT [XGTACX_site431]	10.42 ± 0.042
TATATATATATATATATAATACGAATTTGTAGTACA [TGCATGCA_negctrl_site224]	10.2 ± 0.16
AATATTTTATTTTTTCTCATTAAAAATTTTTTTTTT [CACACA_negctrl_site364]	8.46 ± 0.45
TATATACGCAAACACACACACACATACACCCACATA [CACACA_site1724]	8.59 ± 0.44
TTATATAAATATAAGGTGCTGGGGTTTATTACATAT [GTGCAC_site9909]	9.03 ± 0.54
TTTAAAAAATTATATTCACACACATACACATATATA [CACACA_site8076]	8.51 ± 0.59
TGTATACGCATATGTACACACATATATATGTATATG [CACACA_site3087]	8.65 ± 0.16
AGTTTCCATATGAGGTGTACATATATAATTTATTAT [XGTACX_site2369]	8.72 ± 0.4
TTTTAAAACAATGAGATTCCTTTCTTTTTTTCTTTT [CACACA_negctrl_site1320]	7.96 ± 0.59
TAATAAAAAAAGTGCACACACATAATATATATATAT [CACACA_site3340]	9.74 ± 0.28
TAAACATAAATATACACACAAACATATATGTATTTT [CACACA_site1214]	8.51 ± 0.32
TAATTAATAATAATATGTACATATTAATATATTATT [XGTACX_site6900]	8.29 ± 0.24
ATATATATATTAAATACACACATTTTTGATTAGGTT [CACACA_site3119]	9.405 ± 0.078
AAAAAAAATATATTACAAAACTTAGGATCCTAATAT [CACACA_negctrl_site470]	8.48 ± 0.39
TATATATATGTATGATGTACATATATGCATATATAT [XGTACX_site3399]	8.54 ± 0.23
CATACATACGGACACACACACATATATATATATATA [CACACA_site5598]	10.2 ± 0.41
CCTAAAGTGTAAAATTCACACACATATATATATATA [CACACA_site8385]	10.2 ± 0.44

Sequence	gcPBM binding intensity (ln)
TATAATATAAGGATCACACACAAACACCCATATATA [CACACA_site4468]	8.74 ± 0.52
ATTTTGGAAATAATATGTACATATACATAATATATA [XGTACX_site4177]	8.36 ± 0.29
TATATAAACACGTACACACACATATAGGTATTTATA [CACACA_site7615]	8.71 ± 0.49
GTTATTAAATAATTCACACACATATATATATATATA [CACACA_site2260]	10.3 ± 0.45
ATATATATATATAAATGTACAGGCTTATCTCTTATT [XGTACX_site1828]	10.2 ± 0.12
ATATATATATATATATGTACATATTTTTAATTATAA [XGTACX_site7444]	9.86 ± 0.13
ATATATTTCATTTTTGTACACACAACGTTGGAGGGT [CACACA_site8999]	8.84 ± 0.39
TATTTTGTATTCATTTGTCACATATAATAGATAGGA [TGCATGCA_negctrl_site9]	8.69 ± 0.32
TTTTATAAAGAACACAGACACACAAAGAAAGAACCA [CACACA_site4174]	9.02 ± 0.6
ACATAATATACTATTGTGCACATATATATATATATA [GTGCAC_site9761]	10.1 ± 0.45
TTAAAACATATTTTGAATTAATATATTTTAATATTA [XGTACX_negctrl_site148]	7.72 ± 0.39
TTTTTAATTTTTTTTAAACACACACCGTACATTCAA [CACACA_site7925]	8.54 ± 0.38
TCAAAGCACCCATACACACACATATATATATATATA [CACACA_site4317]	10.3 ± 0.19
TGTGCTATATTCATATGTACATATAATTATTATATA [XGTACX_site3549]	8.86 ± 0.028
TTTCAAAAATGAGTTACACACACACCGATATATATA [CACACA_site5263]	8.79 ± 0.61
CCTTAATATTTTTGAAGTACATATTTATTTTACAAG [XGTACX_site3049]	8.31 ± 0.33
GTATAAAAGTTATATACACACAACAGAATTACATAT [CACACA_site6212]	8.68 ± 0.49
AAGTTGGAAAGGTTATGTACTTATTTTTTAAAATAA [XGTACX_site204]	8.27 ± 0.45
TGTAATAAATAGTACACACACACATATATATATATT [CACACA_site1388]	8.73 ± 0.38
GATATGTGTATAATATGTACATATATATATATATAT [XGTACX_site6531]	10.2 ± 0.5
AAAATTATATTTTATAGAAATTTAAATAAATATATA [GTGCAC_negctrl_site199]	8.01 ± 0.38
TATATAGAAAACAAGGCATGCAAATAACAAATTGTG [TGCATGCA_site473]	9.85 ± 0.36
GTTATTTATAGACACACACACATGCATGCACATATA [CACACA_site6204]	10.2 ± 0.39
AAAAAAAAAAAACACACACACATATATATATATATA [CACACA_site732]	10.2 ± 0.38

Sequence	gcPBM binding intensity (ln)
TAAATTTAGAAACACACACACATATATATATATATA [CACACA_site847]	10.3 ± 0.4
TACAGATAAAAGTACACACACACACCGATATATATA [CACACA_site4675]	8.86 ± 0.38
CCCTCTTCTCTCATATCACACATGTCATCCTTATCC [CACACA_site5078]	9.15 ± 0.42
AAAAAAAAAGATCACACACACATAAATATAAACAAA [CACACA_site5285]	8.48 ± 0.26
CACCCCCACAGACACACACACACACCCACATATATA [CACACA_site365]	9.27 ± 0.39
TTTATATCTTATTATAGGAAAATGAATATTTTCTCT [TGCATGCA_negctrl_site478]	8.19 ± 0.36
TACATATTTTATAGCACACAAATAATAATATGTAGT [CACACA_site688]	8.68 ± 0.31
TTTTCTACATCTTGTTGTACGAAAAATAAAAAAAAT [XGTACX_site4620]	8.72 ± 0.47
ATGATATTATAAAAAAGTACATATGTATATAATTAT [XGTACX_site7652]	8.88 ± 0.45
TTTTTTTTTTACTTCACACATATACATTTATATTTA [CACACA_site4385]	8.7 ± 0.44
ATGTGTATATATTATTGTACATATATATATATATAT [XGTACX_site4627]	10.3 ± 0.2
AATTATGGGGAAAAGACACACATATATATATATATA [CACACA_site2589]	10.3 ± 0.31
AAAATAAAAATAAAAGCACACATAAATATATATATA [CACACA_site8409]	9.64 ± 0.28
TTTTCTTTTAAACATATATATATATATATATATATA [XGTACX_negctrl_site559]	10.4 ± 0.23
ATATATATATGTTTGTGTACTTATGATATCATATAA [XGTACX_site3276]	9.66 ± 0.099
TAATATTAATCCTAGTGTACATTAATTTATATGTAT [XGTACX_site3583]	8.51 ± 0.45
TCTTTCTATTTATAATGTACTCAAAATTATTCTATA [XGTACX_site4867]	8.6 ± 0.36
GGAATTATAATAAATGGTACACATAAAAAAAAAAAA [XGTACX_site8343]	8.77 ± 0.59
TTTTTTAATTAATTACCTTTGAATGTGTATTAGGAC [GTGCAC_negctrl_site651]	8.49 ± 0.26
ATTTATTATTATATCACACATAATATATTAAATGAT [CACACA_site5821]	8.28 ± 0.39
TAAATAAATAAAAAAACACACATATATATATATATA [CACACA_site4029]	10.2 ± 0.32
TATAAAAGTGGACACACACACATATATATATATATA [CACACA_site4673]	10.2 ± 0.64
TTTTCATTTTTCTTTACACACATATATATATATATA [CACACA_site2236]	10.2 ± 0.31
TTATATATTTATAAATGTACATATAATTTTTTTATA [XGTACX_site4696]	8.3 ± 0.32

Sequence	gcPBM binding intensity (ln)
TTTTTTTTTTTTTTTTGTACGTAAAAAAATATATAC [XGTACX_site1290]	8.36 ± 0.22
TAAATACATAAATACACACACATATATATATATATA [CACACA_site5549]	10.2 ± 0.35
ATATTAATTCGTTTTGTACACACATAATGAATAATT [CACACA_site8701]	8.43 ± 0.24
AAAAAAAAAAAAAAGCGTACAAATAAAATATATTTA [XGTACX_site7195]	8.52 ± 0.49
TCATAAAAGATTAAGTGTACATGTGCTACTCTTATA [XGTACX_site6255]	8.34 ± 0.25
ATTTTTTTATAAGAAAATTTCTAACGTTAAAAAAAA [CACACA_negctrl_site1367]	8.38 ± 0.59
AAAAATATATAAAGAAAAAGAATATAATATAAAATA [GTGCAC_negctrl_site208]	8.53 ± 0.38
CTAACAACCAAACGCACACACACAAAAAAAAAAATA [CACACA_site400]	8.48 ± 0.42
TATTTACAAAAAAAATATAAAAAATATAAAATATAT [CACACA_negctrl_site575]	8.12 ± 0.31
TTTTTTTTTTTGTTCACACATATATATATATATATA [CACACA_site5376]	10.2 ± 0.37
ATACATATACACATATGTACATATGAAAAGAAAAAT [XGTACX_site6445]	8.94 ± 0.45
TATATTAAATATTACACACATACATTTAGTGTCAAA [CACACA_site1990]	8.35 ± 0.37
TTTTTATGAAAATAAACACACGATTTATTATATATA [CACACA_site1311]	8.27 ± 0.34
AAATTATTAAAAAAAAGTACATATATATATATATAT [XGTACX_site8313]	10.4 ± 0.25
AAATAAAATACAATATGATAAAATGTTATCATATAT [CACACA_negctrl_site538]	8.35 ± 0.38
AAAAAAAAAAAAAAAACACACATACACCCCCACCCA [CACACA_site9117]	10.4 ± 0.3
TTTTATTATTCTTCTCTCTTATATATATATATATAT [CACACA_negctrl_site646]	10.2 ± 0.26
ATTATAAATTAAAATACACACATATATACCTAATAT [CACACA_site5541]	8.47 ± 0.4
GAATCACTAATTTTTTTACACACCACAATTTAATTT [CACACA_site8311]	8.94 ± 0.47
TGAAAAATGTAATGCTCACACATATATATATATATA [CACACA_site5213]	10.2 ± 0.32
AAAAAAAAAAAAGAAAAATATATATATAAATAAATA [GTGCAC_negctrl_site569]	8.29 ± 0.67
AAAATATATATGTATGTTTATATGTTTATATATATT [XGTACX_negctrl_site337]	8.18 ± 0.49
AATCTTAAAAATATATGTACTAAAAAAAAAAAAAAT [XGTACX_site6195]	8.37 ± 0.47
AAGTACATACATAAAACACACACATATATATATATA [CACACA_site8541]	10.2 ± 0.17
